This passage reports growth results from PubChem BioAssay (NCI).

Test systems include SK-MEL-2 melanoma; SN12C renal; UO-31 renal; TK-10 renal; ACHN renal; CAKI-1 renal; A498 renal; CCRF-CEM leukemia; MOLT-4 leukemia; SR leukemia; RPMI-8226 leukemia; OVCAR-8 ovarian; OVCAR-5 ovarian; OVCAR-4 ovarian; SK-OV-3 ovarian; OVCAR-3 ovarian; HS 578T breast; NCI/ADR-RES ovarian; IGROV1 ovarian.
Assay in all cases: NCI-60 one-dose screen, 48 h (100 = growth as untreated, 0 = no growth, -100 = all killed)
Settings in all cases: 10 µM unless noted

The panel holds about 83,000 compounds, 20% with a hit somewhere; the sample as a whole holds those more often.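 96-well plates, one dose, 48 hours. Percent growth reported; active if below 10.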 Unmarked numbers belong to inactive results. Calls of active or inactive are those of the source.

For the compound `CCCCCCCCCCn1cc[n+](C)c1`, the growth with SK-MEL-2 melanoma is 13.1%; in the assay with SN12C renal, 19.4%; in the assay with UO-31 renal, 65.7%; with TK-10 renal, -1.53% (active); in the assay with ACHN renal, 45%; in the assay on CAKI-1 renal, 28.8%. Moreover, the growth with A498 renal is 12.4%; in the assay on CCRF-CEM leukemia it was 111%; in the assay with MOLT-4 leukemia, 78.6%; in the assay on SR leukemia, 104%; in the assay on RPMI-8226 leukemia, 116%; with OVCAR-8 ovarian, 11.5%. Further, the growth was 45.6% in the assay with OVCAR-5 ovarian; 22.7% in the assay on OVCAR-4 ovarian; 44.5% in the assay with SK-OV-3 ovarian; 45.9% with OVCAR-3 ovarian; 30.3% in the assay on HS 578T breast; 82.2% in the assay on NCI/ADR-RES ovarian.
For `COc1ccc(/C=C/c2cc(N3CCOCC3)c3cc(F)c(F)cc3n2)cc1OC`, the growth with SK-MEL-2 melanoma is 45%; with SN12C renal it was 44.4%; with UO-31 renal it was 18.2%; with TK-10 renal it was 31.9%; in the assay on ACHN renal, 26.4%; in the assay with CAKI-1 renal, 8.6% (active). In addition, the growth with A498 renal is 54.8%; with CCRF-CEM leukemia, 12.3%; in the assay on MOLT-4 leukemia it was 9.14% (active); with SR leukemia it was 16.2%; in the assay with RPMI-8226 leukemia, 43.2%; with OVCAR-8 ovarian it was 28.6%. For the same compound, the growth in the assay with OVCAR-5 ovarian is 65.5%; in the assay on OVCAR-4 ovarian, 35.8%; with SK-OV-3 ovarian, 55.5%; in the assay on HS 578T breast, 74.7%; in the assay with NCI/ADR-RES ovarian it was 4.66% (active).
As for `COc1cc(Cn2c(SCC(=O)Nc3cc(OC)c(OC)c(OC)c3)nc3ccccc3c2=O)cc(OC)c1OC`, the growth in the assay on SK-MEL-2 melanoma is 75.1%; in the assay on SN12C renal it was 82%; in the assay with UO-31 renal it was 80.4%; in the assay with TK-10 renal, 67.9%; in the assay with ACHN renal, 33.4%; in the assay with CAKI-1 renal, 95.5%. Besides, the growth in the assay with A498 renal was 62.4%; in the assay on CCRF-CEM leukemia, 101%; in the assay with MOLT-4 leukemia, 89.4%; with SR leukemia it was 66.6%; with RPMI-8226 leukemia, 96%; in the assay with OVCAR-8 ovarian it was 81%. In addition, the growth is 88.8% in the assay with OVCAR-5 ovarian; 89.8% in the assay on OVCAR-4 ovarian; 72.6% with IGROV1 ovarian; 48.4% in the assay on HS 578T breast; 99.5% in the assay on NCI/ADR-RES ovarian.
